RecA intein inh = inhibitors of M. tuberculosis RecA intein splicing; cell-free RecA intein splicing, fluorescence; inhibition, % (no concentration beside the values); 290,000 compounds, 0.75% hits; in the data active means inhibition above about 30%;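 further: 0% = vehicle wells and 100% = reference inhibitor control wells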
Mtb betalactam = beta-lactam sensitization of Mtb H37Rv; M. tuberculosis H37Rv growth with meropenem, percent inhibition; inhibition, % at 25 µM; 330,000 compounds, 0.27% hits; call rule not given here;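 further: growth measured after seven days incubation then overnight dye step; 0% = bacteria only wells and 100% = bacteria with antibiotic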
FBA Mtb inh = Mtb fructose-bisphosphate aldolase inhibition. P9WQA3. purified M. tuberculosis FBA, fluorescence read-out. inhibition, % at 1 µM. 360,000 compounds, 2.3% hits. AID 588726; in the data active means inhibition above about 27%;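 further: 0% = vehicle and 100% = reference inhibitor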
Target sequence (P9WQA3 whole entry, looked up): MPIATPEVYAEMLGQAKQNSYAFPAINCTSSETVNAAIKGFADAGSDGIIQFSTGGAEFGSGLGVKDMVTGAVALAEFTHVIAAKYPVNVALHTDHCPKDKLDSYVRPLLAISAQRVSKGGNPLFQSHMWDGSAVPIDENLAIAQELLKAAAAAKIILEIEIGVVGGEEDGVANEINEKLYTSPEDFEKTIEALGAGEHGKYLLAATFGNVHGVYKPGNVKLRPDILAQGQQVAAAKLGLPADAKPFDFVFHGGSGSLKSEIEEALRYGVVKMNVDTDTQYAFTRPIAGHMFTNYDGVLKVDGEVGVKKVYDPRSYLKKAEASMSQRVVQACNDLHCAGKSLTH
GDH-TPI inh = GDH-TPI coupled enzyme inhibition counter-screen. GDH-TPI coupled enzyme counterscreen, NADH absorbance. inhibition, % at 4.8 µM. 360,000 compounds, 1.2% hits. AID 588335; in the data active means inhibition above about 30%;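 further: 0% = DMSO wells and 100% = wells lacking the enzyme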
UGM FP inh = blocks M. tuberculosis UGM enzyme | inhibition, % at 10 µM | purified UGM, fluorescence polarization probe displacement | P9WIQ1 | 320,000 compounds, 0.06% hits; in the data active means inhibition above about 10%, passing the limit was not always enough
Rv3671c protease = inhibitors of M. tuberculosis serine protease Rv3671c. inhibition, % at 5.96 µM. 320,000 compounds, 0.048% hits. AID 2606; in the data active means inhibition above about 38%;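 further: extracellular domain of Rv3671c used as enzyme; 0% = enzyme with DMSO and 100% = no enzyme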
An asterisk follows results filed as active; . = no result shown; + = active, no number. Sampled rows, rich in hits. Any-hit rate of the full collection: about 4%.

SMILES	RecA intein inh	Mtb betalactam	FBA Mtb inh	GDH-TPI inh	UGM FP inh	Rv3671c protease
Cc1n[nH]c(C)c1NC(=O)c1cc([N+](=O)[O-])ccc1Cl	-1.1	-2.3	142.2*	5.2	0.4	-2.4
C/C(=N\N=C(/N)SC1CC(=O)N(c2ccccc2)C1=O)c1cccs1 (stereo not drawn)	-0.6	10.6	0.8	41.2*	5.3	-5.9
COc1ccc(C)cc1NC(=O)ON=C1CCCCC1	.	.	-0.3	.	.	.
CN(C)C(=O)C(=O)c1cccn1-c1ccccc1C#N	-97.2	-8.7	-1.6	5.9	-0.9	2.5
CCc1nnc(NC(=O)/C=C/c2ccco2)s1	.	-2.7	-2.2	47.1*	2.3	-11.9
Cc1cccc(NC(=O)c2cnc3ccccn3c2=O)c1	.	.	7.8	19.2	.	.
N#Cc1c(-c2ccccc2)[nH]c(=O)[nH]c1=O	0.2	-4.1	0.0	4.8	1.0	-1.2
CCc1noc(C)c1C(=O)OC(C)C(=O)Nc1ccccc1OC (stereo not drawn)	1.3	0.4	-0.1	-1.7	-0.8	1.9
O=C(CSc1cccc2cccnc12)N/N=C/c1ccc(O)cc1	-1.7	3.8	15.6	46.8*	-2.0	8.4
COc1ccc(-c2nc(-c3ccccc3)nc(N3CCN(C)CC3)c2C#N)cc1	0.8	95.0	38.2*	9.1	-6.4	3.4
Cc1ccccc1N(CC(=O)NC1CCCCC1)C(=O)CCC(=O)Nc1nccs1	-3.2	-4.4	0.0	-2.7	0.7	-4.7
COc1ccc(-c2ccnc3nc(/N=C/N(C)C)nn23)cc1	0.1	-3.9	.	.	1.4	-2.9
CCN(C(=O)c1cc2c(=O)n3ccccc3nc2n1CCCOC)C1CCCCC1	2.0	8.8	117.7*	16.5	-1.8	1.6
COc1ccc(-c2nc3ccc(C)cn3c2NCc2ccc3c(c2)OCO3)cc1	-9.4	4.5	9.4	5.7	-1.1	-0.3
C=CCNC(=O)CSc1nc2sccc2c(=O)n1-c1ccccc1	-0.9	-11.6	-2.9	-9.5	-2.4	-0.4
CCOc1ccccc1-n1nnnc1SC(C)C(=O)OC (stereo not drawn)	0.1	-4.3	-1.8	4.4	0.8	3.2
C=CCn1c(SCC(=O)N(CCC)C2CCS(=O)(=O)C2)nnc1-c1ccccc1OC (stereo not drawn)	0.0	-4.6	-0.2	-7.2	3.6	10.7
CCOC(=O)c1sc(NC(=S)NC(=O)c2ccco2)nc1C	0.4	4.3	0.5	34.6*	-0.4	-11.5
Cc1cc(N2CCOCC2)nc2ccc(NC(=O)CCC(=O)N3CCN(c4ccccc4)CC3)cc12	-3.8	0.8	14.3	0.7	2.4	12.3
Cc1oc(=O)c(NC(=O)c2ccccc2)cc1C(C)O (stereo not drawn)	2.7	7.8	2.8	13.7	-1.1	5.9
CCOC(=O)CN1N=C(/C=C/c2ccc(OCC)cc2)CCC1=O	-0.8	4.9	-5.6	34.3*	-1.1	-3.1
COc1nc(N/N=C/c2cc3c(cc2Br)OCO3)nc(N2CCOCC2)n1	0.0	11.2	1.0	33.0*	-2.1	0.3
C=CCNC(=O)CSc1nc2sc3c(c2c(=O)n1CCCOC)CCC3	0.1	-0.2	10.6	35.0*	1.8	3.8
CC(C)(C)NC(=O)NC(=O)CN1CCN(c2ncc(C(F)(F)F)cc2Cl)CC1	0.3	-3.4	-3.2	2.2	0.9	-5.2
CN(C(=O)c1cccc(NC(=O)Cc2ccc(NC(=O)C3CCN(C(=O)C4CCCCC4)CC3)cc2)c1)C1CCCC1	.	.	-1.9	9.4	.	.
SMILES	RecA intein inh	Mtb betalactam	FBA Mtb inh	GDH-TPI inh	UGM FP inh	Rv3671c protease
CCCCCOc1ccc(/C=N/NC(=O)c2nnn(-c3nonc3N)c2CN2CCCCCC2)cc1	0.2	-6.8	2.0	-1.4	-0.8	1.2
Nc1ccc(C(=O)Nc2ccc(NC(=O)c3ccco3)c(O)c2)cc1	-2.5	3.9	0.2	27.0	-2.6	-2.7
COc1ccc(NC(=O)CCNS(=O)(=O)c2cccc3nonc23)cc1Cl	-0.3	3.9	-1.1	7.5	2.0	2.1
COc1cc(C(=O)N(Cc2ccccn2)CC2CCCO2)cc(OC)c1OC (stereo not drawn)	-0.7	-7.1	4.2	-9.3	-0.9	4.4
O=C(CC1S/C(=N/N=C/c2ccco2)NC1=O)Nc1ccccc1 (stereo not drawn)	-1.5	-3.9	14.0	15.0	2.1	4.6
CSc1cc(-c2ccccc2)[nH]c(=O)c1C#N	-2.8	-2.0	34.2*	18.8	3.0	4.8
COc1cc2c(cc1OC)-c1cc(N3CCc4ccccc43)nc(=O)n1CC2	-4.0	-4.3	19.0	43.4*	-0.2	-9.7
N#C/C(=C\c1c(N2CCCCCC2)nc2ccccn2c1=O)C(=O)NCc1ccco1	1.6	2.0	-2.0	3.4	-3.2	-4.9
O=C(NC1CCCc2ccccc21)c1ccccc1Cl (stereo not drawn)	.	-1.5	-3.3	-2.8	-0.8	-10.9
O=C1NC2=C(CCc3ccccc32)C(c2ccccc2)N1 (stereo not drawn)	46.9*	0.0	7.8	2.2	-1.2	-35.9
Cc1[nH]n(-c2ccccc2)c(=O)c1/C=C1/C=c2ccccc2=N1	34.5*	.	-10.4	6.1	.	.
S=C(NCCc1ccccc1)Nc1c(Cl)cccc1Cl	2.1	-1.3	3.1	-0.4	3.1	-9.4
O=c1ccc2ccccc2n1Cc1cccc(F)c1	2.1	1.7	2.0	10.9	-0.2	13.6
CC(C)(C)NS(=O)(=O)c1ccc2nc(NC(=O)c3ccc(N4C(=O)CCC4=O)cc3)sc2c1	-0.5	4.1	3.9	21.1	-0.9	-11.2
Cc1cc(C)nc(SC(C)C(=O)Nc2ccc(S(N)(=O)=O)cc2)n1 (stereo not drawn)	-0.1	-7.2	-2.0	14.6	-2.9	0.5
CCn1c(O)c(/C=C2\C=NN=C2c2ccc(C)cc2)sc1=S	0.5	1.0	-0.9	9.4	-2.0	5.2
CCN(CC)CCCNC(=O)c1cn(CC)c2cc(N3CCN(C(=O)c4ccco4)CC3)c(F)cc2c1=O	-1.3	3.2	54.2*	19.8	1.6	-2.9
COc1cc(/C=C/C(=O)c2ccc3c(c2)OCCO3)cc(OC)c1OC	3.9	28.8	-3.1	37.3*	0.4	2.5
CSc1ccc(-c2cccc3nncn23)cc1	.	.	+	23.9	.	.
Cc1cc(=O)n2c3ccccc3n(CC(O)CN3CCCCC3)c2c1C#N (stereo not drawn)	-0.7	0.4	20.1	50.0*	0.8	-5.4
CCOc1cc(/C=N/NC(=O)C(=O)NC2CC2)cc(Br)c1O	-2.0	2.1	1.4	32.7*	1.9	5.7
COc1ccc(/C=N/NC(=O)c2cc3c(ccc4ccccc43)o2)cc1OC	-4.9	-2.4	6.7	25.8	-0.9	.
Cc1ccc(S(=O)(=O)N2CCOCC2)cc1NC(=O)C(c1ccc(Cl)cc1)C(C)C (stereo not drawn)	19.2	-2.0	2.2	2.9	-0.5	-1.2
Cc1cc(=O)oc2c3c(cc(OCC(=O)NCc4ccncc4)c12)OC(C)(C)CC3	-3.9	3.0	+	15.7	-0.7	-4.8
O=C(NCCOc1ccccc1)C1CCCN1C(=O)c1cccs1 (stereo not drawn)	2.2	-1.3	0.9	-1.9	-1.8	6.7
CCCCNc1c(-c2ccc(-c3cccc(Cl)c3)cc2)nc2ccccn12	-34.7	99.5	23.4	10.2	2.6	8.6
CN1CCN(c2ccc(NC(=S)NC(=O)/C=C/c3ccco3)cc2)CC1	0.1	1.4	-2.2	30.9*	-0.6	-5.3
